Measurements taken from PMC5540273 (PLoS ONE, 2017).

Columns and labels:
Settings in all cases: concentration: 1 μM, replicates: in singlicate; n = 1
TESK1 = system: TESK1
TGFBR1 = system: TGFBR1
TGFBR2 = system: TGFBR2
TIE1 = system: TIE1
TIE2 = system: T1, TIE2
T1 construct: gene TEK

TLK1 = system: TLK1
TLK2 = system: TLK2
TNIK = system: TNIK
TNK1 = system: TNK1
TNK2 = system: TNK2
TNNI3K = system: TNNI3K
TRKA = system: T2, TRKA
T2 construct: gene NTRK1

TRKB = system: TRKB
TRKC = system: T3, TRKC
T3 construct: gene NTRK3

TRPM6 = system: TRPM6
TSSK1B = system: TSSK1B
TSSK3 = system: TSSK3
TTK = system: TTK
TXK = system: TXK
[1] = system: TYK2(JH1domain-catalytic)
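Also: KINOMEscan kinase panel screen.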

c1ccc(-c2n[nH]cc2Nc2ccnc3ccccc23)nc1 [GW694077]
%Inh (TESK1): 11% | %Inh (TGFBR1): 5% | %Inh (TGFBR2): 56% | %Inh (TIE1): 0% | %Inh (TIE2): 0% | %Inh (TLK1): 0% | %Inh (TLK2): 0% | %Inh (TNIK): 42% | %Inh (TNK1): 0% | %Inh (TNK2): 1% | %Inh (TNNI3K): 0% | %Inh (TRKA): 74% | %Inh (TRKB): 26% | %Inh (TRKC): 21% | %Inh (TRPM6): 15% | %Inh (TSSK1B): 12% | %Inh (TSSK3): 28% | %Inh (TTK): 64% | %Inh (TXK): 0% | %Inh [1]: 92%

C[C@@H](Oc1cc(-n2cnc3cc(-c4ccnc(NCCS(C)(=O)=O)c4)ccc32)sc1C(N)=O)c1ccccc1Cl [GSK907232]
%Inh (TESK1): 28% | %Inh (TGFBR1): 5% | %Inh (TGFBR2): 0% | %Inh (TIE1): 78% | %Inh (TIE2): 56% | %Inh (TLK1): 0% | %Inh (TLK2): 0% | %Inh (TNIK): 36% | %Inh (TNK1): 17% | %Inh (TNK2): 33% | %Inh (TNNI3K): 31% | %Inh (TRKA): 91% | %Inh (TRKB): 39% | %Inh (TRKC): 30% | %Inh (TRPM6): 0% | %Inh (TSSK1B): 11% | %Inh (TSSK3): 9% | %Inh (TTK): 0% | %Inh (TXK): 28% | %Inh [1]: 12%

Cl.c1ccc(-c2ccc3c(Nc4ccc5[nH]ncc5c4)ccnc3c2)nc1 [GW440137]
%Inh (TESK1): 63% | %Inh (TGFBR1): 31% | %Inh (TGFBR2): 50% | %Inh (TIE1): 1% | %Inh (TIE2): 0% | %Inh (TLK1): 15% | %Inh (TLK2): 5% | %Inh (TNIK): 18% | %Inh (TNK1): 2% | %Inh (TNK2): 8% | %Inh (TNNI3K): 0% | %Inh (TRKA): 0% | %Inh (TRKB): 16% | %Inh (TRKC): 17% | %Inh (TRPM6): 25% | %Inh (TSSK1B): 12% | %Inh (TSSK3): 7% | %Inh (TTK): 3% | %Inh (TXK): 74% | %Inh [1]: 14%

COc1cc(Nc2nccc(-c3c(-c4cccc(NC(=O)c5c(F)cccc5F)c4)nn4ncccc34)n2)cc(OC)c1OC [GSK327238]
%Inh (TESK1): 51% | %Inh (TGFBR1): 1% | %Inh (TGFBR2): 11% | %Inh (TIE1): 90.6% | %Inh (TIE2): 96.9% | %Inh (TLK1): 42% | %Inh (TLK2): 12% | %Inh (TNIK): 80% | %Inh (TNK1): 100% | %Inh (TNK2): 69% | %Inh (TNNI3K): 55% | %Inh (TRKA): 48% | %Inh (TRKB): 0% | %Inh (TRKC): 0% | %Inh (TRPM6): 54% | %Inh (TSSK1B): 11% | %Inh (TSSK3): 19% | %Inh (TTK): 10% | %Inh (TXK): 93.6% | %Inh [1]: 88%

Cc1ccc(F)c(C(=O)Nc2cccc(-c3nn4ccccc4c3-c3ccnc(Nc4cccc(F)c4)n3)c2)c1F [GSK361061]
%Inh (TESK1): 28% | %Inh (TGFBR1): 43% | %Inh (TGFBR2): 21% | %Inh (TIE1): 55% | %Inh (TIE2): 27% | %Inh (TLK1): 8% | %Inh (TLK2): 0% | %Inh (TNIK): 29% | %Inh (TNK1): 88% | %Inh (TNK2): 43% | %Inh (TNNI3K): 37% | %Inh (TRKA): 33% | %Inh (TRKB): 0% | %Inh (TRKC): 0% | %Inh (TRPM6): 36% | %Inh (TSSK1B): 10% | %Inh (TSSK3): 19% | %Inh (TTK): 39% | %Inh (TXK): 52% | %Inh [1]: 0%

COC(=O)Nc1nc2cc(Oc3ccc(NC(=O)Nc4cc(C(F)(F)F)ccc4F)cn3)ccc2[nH]1.Cl.Cl [GW681170]
%Inh (TESK1): 10% | %Inh (TGFBR1): 0% | %Inh (TGFBR2): 0% | %Inh (TIE1): 93.1% | %Inh (TIE2): 98.6% | %Inh (TLK1): 11% | %Inh (TLK2): 0% | %Inh (TNIK): 0% | %Inh (TNK1): 0% | %Inh (TNK2): 0% | %Inh (TNNI3K): 92.9% | %Inh (TRKA): 100% | %Inh (TRKB): 97.4% | %Inh (TRKC): 97% | %Inh (TRPM6): 29% | %Inh (TSSK1B): 0% | %Inh (TSSK3): 16% | %Inh (TTK): 43% | %Inh (TXK): 0% | %Inh [1]: 14%

CN1CCN(CCCNc2nccc(-c3c(-c4ccc(F)cc4)nn4cc(C(F)(F)F)ccc34)n2)CC1 [GW621581]
%Inh (TESK1): 10% | %Inh (TGFBR1): 72% | %Inh (TGFBR2): 44% | %Inh (TIE1): 16% | %Inh (TIE2): 9% | %Inh (TLK1): 2% | %Inh (TLK2): 0% | %Inh (TNIK): 24% | %Inh (TNK1): 0% | %Inh (TNK2): 0% | %Inh (TNNI3K): 0% | %Inh (TRKA): 0% | %Inh (TRKB): 11% | %Inh (TRKC): 5% | %Inh (TRPM6): 1% | %Inh (TSSK1B): 0% | %Inh (TSSK3): 0% | %Inh (TTK): 0% | %Inh (TXK): 14% | %Inh [1]: 28%

Oc1cc(Nc2ccnc3cc(I)ccc23)ccc1F [GW552771]
%Inh (TESK1): 13% | %Inh (TGFBR1): 62% | %Inh (TGFBR2): 99.9% | %Inh (TIE1): 0% | %Inh (TIE2): 0% | %Inh (TLK1): 10% | %Inh (TLK2): 0% | %Inh (TNIK): 47% | %Inh (TNK1): 4% | %Inh (TNK2): 2% | %Inh (TNNI3K): 2% | %Inh (TRKA): 0% | %Inh (TRKB): 23% | %Inh (TRKC): 26% | %Inh (TRPM6): 26% | %Inh (TSSK1B): 6% | %Inh (TSSK3): 13% | %Inh (TTK): 0% | %Inh (TXK): 94.5% | %Inh [1]: 32%

CC(C)c1nc(-c2cccc(NS(=O)(=O)c3c(F)cccc3F)c2F)c(-c2ccnc(Nc3ccc(N4CCOCC4)nc3)n2)s1 [GSK2008607]
%Inh (TESK1): 100% | %Inh (TGFBR1): 86% | %Inh (TGFBR2): 77% | %Inh (TIE1): 91.2% | %Inh (TIE2): 99.1% | %Inh (TLK1): 22% | %Inh (TLK2): 0% | %Inh (TNIK): 63% | %Inh (TNK1): 100% | %Inh (TNK2): 99.6% | %Inh (TNNI3K): 92.7% | %Inh (TRKA): 87% | %Inh (TRKB): 0% | %Inh (TRKC): 51% | %Inh (TRPM6): 57% | %Inh (TSSK1B): 0% | %Inh (TSSK3): 34% | %Inh (TTK): 82% | %Inh (TXK): 95.2% | %Inh [1]: 94.9%

COC(=O)Nc1nc2ccc(Oc3ccc(NC(=O)Nc4cc(C(F)(F)F)ccc4F)cc3)cc2n1C.Cl [GW692089]
%Inh (TESK1): 0% | %Inh (TGFBR1): 7% | %Inh (TGFBR2): 0% | %Inh (TIE1): 97% | %Inh (TIE2): 97.3% | %Inh (TLK1): 0% | %Inh (TLK2): 33% | %Inh (TNIK): 10% | %Inh (TNK1): 0% | %Inh (TNK2): 0% | %Inh (TNNI3K): 72% | %Inh (TRKA): 100% | %Inh (TRKB): 84% | %Inh (TRKC): 96.5% | %Inh (TRPM6): 0% | %Inh (TSSK1B): 0% | %Inh (TSSK3): 0% | %Inh (TTK): 17% | %Inh (TXK): 0% | %Inh [1]: 26%
